Sampled rows, rich in hits. Any-hit rate of the full collection: about 3.5%.
GPR151 activ – human GPR151 activation; PathHunter beta-arrestin GPR151 cells, luminescence; activation, % at 11.2 µM; 650,000 tested, 1% active; in the data active means activation above about 4.9%;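 further: 0% = median of compound wells and 100% = cells with positive control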
Target sequence (Q8TDV0 whole entry, looked up): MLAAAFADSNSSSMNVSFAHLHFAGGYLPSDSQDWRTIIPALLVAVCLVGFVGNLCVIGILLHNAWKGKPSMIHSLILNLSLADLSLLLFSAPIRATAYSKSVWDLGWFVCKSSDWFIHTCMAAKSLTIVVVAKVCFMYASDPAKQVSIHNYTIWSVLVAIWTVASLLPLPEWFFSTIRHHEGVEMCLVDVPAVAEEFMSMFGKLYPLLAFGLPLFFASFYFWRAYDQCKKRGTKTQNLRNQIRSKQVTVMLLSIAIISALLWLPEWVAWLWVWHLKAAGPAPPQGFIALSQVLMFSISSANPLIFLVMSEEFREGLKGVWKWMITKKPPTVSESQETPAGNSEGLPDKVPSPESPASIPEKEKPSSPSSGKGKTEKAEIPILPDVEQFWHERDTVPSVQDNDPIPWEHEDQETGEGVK
MITF primary – human MITF inhibition, primary screen | O75030 | AlphaScreen MITF homodimerization, bead proximity signal | inhibition, % at 2.6 µM | 650,000 tested, 0.91% active; in the data active means inhibition above about 50%;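 further: 0% = vehicle wells with protein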
TEAD-YAP inh – TEAD-YAP interaction inhibition. HEK-TIYL cells, TEAD-Gal4/YAP UAS-luciferase luminescence. 640,000 tested, 1.4% active. inhibition, % at 9.12 µM; in the data active means inhibition above about 32%;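 further: 0% = median of test compound wells and 100% = reference inhibitor wells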
FBW7 act – human FBW7 E3 ligase activation, primary screen | AID 1259310 | AlphaScreen FBW7–phospho-cyclin E peptide binding, activator screen | normalized activity (activation), % at 26.1 µM | Q969H0 | 650,000 tested, 0.13% active; in the data active means normalized activity above about 1.9%;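 further: purified mutant Fbw7 with reduced substrate affinity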
GPR151 confirm – human GPR151 activation, confirmation screen. AID 1508609. shares compounds with GPR151 activ. activation, % at 11.2 µM. GPR151 PathHunter beta-arrestin cells, luminescence, 90 min; % of EA-reagent control over plate median. 6,700 tested, under 10 active;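 active means mean percent activation across replicates above the confirmation screen cutoff of 4.91%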
GPR119 ag – counter-screen for GPR151 activators: effect on human GPR119; activation, % at 11.2 µM; shares compounds with GPR151 activ; 6,700 tested, 0.3% active; GPR119 PathHunter beta-arrestin cells, luminescence, 90 min; 0 = compound-well median, 100 = enzyme-acceptor control;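 active means mean percent activation in the counterscreen above 29.09%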;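 further: counterscreen on off-target GPR119 to flag nonselective hits from the GPR151 activator screen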
* hit, by the source's call; . = not tested or not shown; ! = a repeat was not active.

SMILES | GPR151 activ | MITF primary | TEAD-YAP inh | FBW7 act | GPR151 confirm | GPR119 ag
CCN(CC)S(=O)(=O)c1ccc(N/N=C/c2ccc(O)cc2)nc1 | 5.7* | 22 | 2 | 0 | 1 | 3
Cc1ccccc1NC(=O)CC(C)S(=O)(=O)c1cc2c(cc1C)NC(=O)CO2 (centres undefined) | 2 | 8 | -7 | 0 | . | .
Cc1nn(-c2ccccc2)c(N2CCCCC2)c1C=C(c1nc2ccccc2s1)c1nc2ccccc2s1 | -1 | 10 | 1 | 0 | . | .
CC1=C(C(=O)N2CCN(Cc3ccc4c(c3)OCO4)CC2)C2(CCC(C)CC2)OC1=O (centres undefined) | 6.5* | 11 | -2 | 0 | 0 | -1
CCCCC[C@H]1O[C@H]1C/C=C\C/C=C\C/C=C\CCCC(=O)O | -2 | -3 | . | . | . | .
O=S(=O)(Nc1nccnc1-c1ccc(CO)cc1)C1CC1 | 0 | -17 | 0 | -1 | . | .
COc1ccccc1CNS(=O)(=O)c1ccc(F)c(C(=O)Nc2ccc(F)cc2)c1 | 5.4* | 18 | 2 | 0 | 0 | -8
COC(=O)c1c(NC(=O)COc2ccccc2)sc(C(=O)Nc2ccc(F)cc2)c1C | 3 | 2 | -12 | 0 | . | .
CCOc1ccc(-c2cc(=O)c3ccccc3o2)cc1 | -2 | 1 | -30 | 0 | . | .
O=C(NCC1CCCO1)c1cc(=O)[nH]c2ccc(Br)cc12 (centres undefined) | 6.7* | 12 | 2 | 0 | -1 | -15
C=CCn1c(=O)c2c(C)c(C)sc2n2c(Nc3ccccc3)nnc12 | 5.9* | 28 | 3 | 0 | 0 | -10
COc1ccc(CNC(=O)c2ccc(N(C)S(=O)(=O)c3ccc(Cl)cc3)cc2)cc1 | 1 | 8 | 11 | 0 | . | .
Cc1ccc(CN2CCN(C/C=C/C(C)C)CC2CCO)o1 (centres undefined) | -1 | 3 | -3 | 0 | . | .
C=COCC(COC=C)(COC=C)COC=C | 5.2* | 14 | 1 | 0 | 1 | 1
CC1=C(C(=O)Nc2cccc(C(F)(F)F)c2)C(c2cccs2)C2=C(CCCC2=O)N1 (centres undefined) | 6.5* | 2 | 1 | 0 | 0 | 8
CN1CCN(c2ccc(-c3nc4ccc(C(=O)NCc5cccc(C(F)(F)F)c5)cc4s3)cc2)CC1 | 5.8* | -4 | 16 | 0 | -1 | -19
COc1cc(CN2CCOCC2)ccc1OCc1ccccc1 | 0 | -5 | -14 | 0 | . | .
Cn1cc(-c2cnc3c(n2)[nH]c(=O)n3CC2CC2)cn1 | 7.7* | 22 | 5 | 0 | 1 | 8
CCN(CC)C(=O)c1sc(NC(=O)c2ccco2)c(C(=O)OC(C)C)c1C | 1 | -2 | -4 | 0 | . | .
CCOC(=O)c1c(NC(=O)c2cccs2)sc(C(=O)Nc2ccc(OC)cc2OC)c1C | 5.2* | -1 | -4 | 0 | 1 | 4
COc1ccc(NC(=O)c2nn(-c3ccccc3OC)c(=O)c3ccccc23)cc1OC | 1 | 18 | -2 | 0 | . | .
O=C(NCc1n[nH]c(=S)n1-c1cccc(C(F)(F)F)c1)c1ccc(S(=O)(=O)N2CCCCC2)cc1 | 5.4* | 8 | 8 | 0 | 1 | 16
O=CN/N=C/c1ccc(-c2ccc([N+](=O)[O-])cc2)o1 | 0 | 7 | 7 | 1 | . | .
Cn1c(SCC(=O)Nc2ccc3nc(SCC(=O)Nc4ccccc4F)sc3c2)nnc1-c1ccc(Cl)cc1Cl | -1 | 8 | -2 | 1 | . | .
Cc1cc(N(C)CCO)n2nc(-c3cccc(Cl)c3)cc2n1 | -1 | -3 | -13 | 0 | . | .
SMILES | GPR151 activ | MITF primary | TEAD-YAP inh | FBW7 act | GPR151 confirm | GPR119 ag
CCCc1c(C(=O)OCC)c(C(=O)OCC)c2c(-c3ccccc3)nc(N3CCOCC3)nn12 | -1 | -6 | -9 | 0 | . | .
O=C1CN(c2ccc(S(=O)(=O)N3CCC(Cc4ccccc4)CC3)cn2)CCN1 | 7.3* | -1 | -4 | 0 | 1 | 7
CN(Cc1ccc(OCC(O)CN2CCc3ccccc3C2)cc1)Cc1nccs1 (centres undefined) | 5.6* | -18 | -3 | 0 | -1 | -15
Cc1ccc(C(=O)N2CCN(Cc3ccc4c(c3)OCO4)CC2)o1 | 10* | 5 | 2 | 0 | 0 | -12
CCOC(=O)c1sc(NC(C)=O)cc1C | -1 | 11 | -5 | 0 | . | .
Cc1ccc(CN2CCN(Cc3ccc4c(c3)OCCO4)CC2CCO)o1 (centres undefined) | 5.9* | 8 | 3 | 0 | 1 | 12
O=C(O)/C(=C/c1ccco1)NC(=O)c1ccccc1 | 0 | 17 | 7 | -1 | . | .
c1cncc(-c2noc(CCC3CCCC3)n2)c1 | 7.7* | -12 | -5 | 0 | 1 | 3
c1ccc(-c2ccc(C3=NN(c4ccccc4)C(c4ccccc4)C3)cc2)cc1 (centres undefined) | 0 | 6 | 11 | 0 | . | .
O=C(Nc1ccc(Cl)c(-c2nc3ccccc3o2)c1)c1ccccc1Br | 5.9* | -7 | -7 | 0 | 0 | 10
CCCC(=O)Nc1cccc(Oc2ccc3c(c2)C(=O)NC3=O)c1 | 6.0* | -9 | -4 | 0 | -1 | -8
COc1ccc(-n2cc(-c3ccccc3)c3c(NCc4ccc5c(c4)OCO5)ncnc32)cc1 | 6.1* | 16 | -1 | 0 | 0 | 9
Cc1cnc(-c2ccc(C(=O)NC3CC3)cc2)nc1NCCCN1CCCC1=O | 5.2* | 11 | 4 | 0 | 1 | 5
C=CCNc1cc(-c2ccc(F)cc2)nc(C)n1 | -2 | 10 | -50 | 0 | . | .
CCOc1ccc2nc(N3CCCC(C(=O)Nc4ccc(NC(C)=O)cc4)C3)sc2c1 (centres undefined) | 0 | -8 | -36 | 0 | . | .
COc1ccc(C(=O)/C=C/Nc2cccc([N+](=O)[O-])c2)cc1OC | 8.7*! | -1 | -36 | 0 | 0 | -9
COc1ccc(C)cc1N(CC(=O)NCCC(C)C)C(=O)c1snc(C(N)=O)c1N | 11* | -23 | -2 | 0 | 1 | 5
CC(=O)c1ccc(N2CCN(C(=O)CCc3nc(-c4ccc(C)cc4)no3)CC2)cc1 | 1 | 0 | 4 | 0 | . | .
c1cncc(CNc2nc(N3CCC(N4CCOCC4)CC3)nc3c2ncn3-c2ccsc2)c1 | 0 | 9 | 9 | 0 | . | .
CCc1cc2c(C)c(CC)c(=O)oc2cc1O | 0 | 11 | 3 | 0 | . | .
CC(=O)NCCNC(=O)c1ccc(-c2ccccc2)nc1NCCc1ccccn1 | 5.1* | -10 | 12 | 0 | 0 | -3
COc1ccc(NC2CC(=O)N(c3ccc(Cl)c(C(F)(F)F)c3)C2=O)cc1 (centres undefined) | 6.0* | 3 | 15 | 0 | 0 | -8
O=C(c1cnsn1)N1CCOc2ccc(C(O)CCc3ccccc3)cc2C1 (centres undefined) | 5.3* | -3 | -9 | 0 | 0 | 1
COc1cc(OC)cc(C(=O)N2CCN(C3CCCCC3)CC2)c1 | 5.0* | 27 | 0 | 0 | 0 | 16
Cc1cccn2c(CNCCc3ccccn3)c(C(=O)N3CCOCC3)nc12 | 5.9* | -9 | -6 | 0 | 0 | 3
Nc1ccc(NC(=S)NC2CCCCC2)cc1[N+](=O)[O-] | 1 | 11 | -26 | -1 | . | .
